{"source": "PubChem BioAssay (EPA / NIEHS)", "note": "The source made the active and inactive calls. Rule for the calls: active = hit-call score of the fitted dose curve at least 0.9, where 1 is the maximum; inactive = score below 0.9."}
{"assay": "APR_HepG2_p53Act_72hr: Apredica 72-hour HepG2 Assay for p53 Activation (AID 2282923);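 note: average cellular p53 protein immunofluorescence intensity in HepG2 cells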", "conditions": "high-content imaging, actives raise or lower the signal", "protocol": "APR_HepG2_72hr is a cell-based, multiplexed-readout assay that uses HepG2, a human liver cell line, with measurements taken at 72 hours after chemical dosing in a 384-well plate.APR_HepG2_p53Act_72hr is one of 10 assay component(s) measured or calculated from the APR_HepG2_72hr assay. It is designed to make measurements of dna content, a form of viability reporter, as detected with fluorescence intensity signals by HCS Fluorescent Imaging technology.Data from the assay component APR_HepG2_p53Act_72hr was analyzed into 1 assay endpoint. This assay endpoint, APR_HepG2_p53Act_72hr, was analyzed with bidirectional fitting relative to DMSO as the negative control and baseline of activity. Using a type of viability reporter, measures of protein for gain or loss-of-signal activity can be used to understand the signaling at the pathway-level as they relate to the gene TP53. Furthermore, this assay endpoint can be referred to as a primary readout, because this assay has produced multiple assay endpoints where this one serves a signaling function. To generalize the intended target to other relatable targets, this assay endpoint is annotated to the dna binding intended target family, where the subfamily is tumor suppressor.\nCells were treated with dimethyl sulfoxide (DMSO) as a solvent control at a final concentration of 0.5% v/v or with compounds in DMSO with a resulting final DMSO concentration of 0.5% v/v. Compound treatment was done at concentrations of 0.39, 0.78, 1.56, 3.12, 6.24, 12.5, 25, 50, 100, and 200 uM in duplicate on each plate. Cells were treated with compounds for 1, 24, or 72 hr. Carbonyl […] m-chloro-phenylhydrazone (CCCP) and taxol were used as positive controls for mitochondrial function and cytoskeletal stability, respectively; DMSO served as the negative control for this experiment. Cells were fixed by the direct addition of 50 uL formaldehyde in Hank's Balanced Salt Solution (HBSS) to a final concentration of 3.7%. After incubation in the fixation medium for 30 min at room temperature (293-298 K), cells were rinsed twice with HBSS and treated with cell permeabilization buffer (16 uL of 0.5% Triton X-100) for 10 min at room temperature (293-298 K) before labeling. For mitochondrial membrane potential and mitochondrial measurements, pre-fixed cells were incubated with 50 uL of MitoTracker Red CMXRos (Invitrogen) at a concentration of 250 nM for 30 min before fixation. In the remaining cases, post-fixed cells were labeled by incubation with a multiplexed mixture of primary antibodies in HBSS for 60 min at room temperature (293-298 K) to detect immunoreactivity of c-Jun (1:500), phospho-histone H3 (1:100), phospho-histone H2A.x (1:200), p53 (1:400), alpha-tubulin (1:200) and Hoechst 33342 (2 ug/mL). Cells were labeled for multiplexed imaging on two separate plates: a) Hoechst 33342, MitoTracker Red, phospho-histone H3, and alpha-tubulin, and b) Hoechst 33342, phospho-histone H2A.x, and c-Jun. A final rinse with HBSS (50 uL) was performed before analysis. The primary and secondary antibodies for the proteins were phospho-histone H3 (rabbit anti-phospho-histone H3 and FITC-donkey anti-rabbit IgG), phospho-histone H2A.x (mouse anti-phospho-histone H2A.x and FITC-donkey anti-mouse IgG), c-Jun (rabbit anti-phospho-c-Jun and Cy3-donkey anti-rabbit IgG), p53 (sheep anti-p53 and Cy5-donkey anti-sheep IgG), alpha-tubulin (mouse anti-alpha-tubulin and Cy5-donkey anti-mouse IgG). These antibodies are available as the CellCiphr HepG2 assay kit (Millipore).Digital images of each well were captured using a Cellomics ArrayScan VTI (Thermo Scientific Cellomics) (0.8 NA objective, 0.63x optical coupler, and XF-93 filter set) at 20x magnification. The images were acquired using the autofocus feature of the ArrayScan instrument, which entails the following steps. First, the camera focuses on channel 1 (Hoechst 33342), where nuclei are identified. Second, a Z offset of 1 um is used for capturing mitochondria (MitoTracker Red). […]"}
{"smiles": "O=CCCCC=O", "outcome": "inactive"}
{"smiles": "CN1C(=O)CC[C@H]1c1cccnc1", "outcome": "inactive"}
{"smiles": "Cc1cc(F)ccc1-c1cc(N2CC[C@@H](O)[C@H]2CO)ncc1N(C)C(=O)C(C)(C)c1cc(C(F)(F)F)cc(C(F)(F)F)c1", "AC50": "65 µM (active)"}
{"smiles": "CN(C[C@@H](CC[N+]12CCC(C3CCCCC3)(CC1)CC2)c1ccc(Cl)c(Cl)c1)C(=O)c1cc(C(F)(F)F)cc(C(F)(F)F)c1", "AC50": "26.7 µM (active)"}
{"smiles": "CCCCCc1ccc(N)cc1", "outcome": "inactive"}
{"smiles": "O=C(Nc1ccc(Cl)cc1)Nc1ccc(Cl)c(Cl)c1", "AC50": "5.61 µM (active)"}
{"smiles": "CCN(Cc1cccc(S(=O)(=O)O)c1)c1ccc(C(=C2C=CC(=[N+](CC)Cc3cccc(S(=O)(=O)O)c3)C=C2)c2ccccc2S(=O)(=O)[O-])cc1", "outcome": "inactive"}
{"smiles": "CCCCCCCC[Si](OCC)(OCC)OCC", "AC50": "19.8 µM (active)"}
{"smiles": "CC1(C)NC(=O)N(c2ccc([N+](=O)[O-])c(C(F)(F)F)c2)C1=O", "outcome": "inactive"}
{"smiles": "CN(C)c1ccc(C(=C2C=CC(=[N+](C)C)C=C2)c2ccc(N(C)C)cc2)cc1", "AC50": "19.9 µM (active)"}
{"smiles": "CCCCCCCCN(C)CCCCCCCC", "outcome": "inactive"}
{"smiles": "O=C(O)Cn1c(=O)n(Cc2ccc(Br)cc2F)c(=O)c2ccc(Cl)cc21", "outcome": "inactive"}
{"smiles": "O=C(O)Cc1cc(I)c(Oc2ccc(O)c(I)c2)c(I)c1", "outcome": "inactive"}
{"smiles": "COc1cccc([C@H](O)C2CCN(CCc3ccc(F)cc3)CC2)c1OC", "outcome": "inactive"}
{"smiles": "CC[C@@H]1C[C@H](N(Cc2cc(C(F)(F)F)cc(C(F)(F)F)c2)C(C)=O)c2cc(C(F)(F)F)ccc2N1C(=O)OC(C)C", "outcome": "inactive"}
{"smiles": "CN1C(=O)N(c2ccccc2Br)Cc2cnc(Nc3ccc4c(c3)OCC(CO)O4)nc21", "note": "(stereo not given)", "AC50": "4.04 µM (active)"}
{"smiles": "COCC(C)OCC(C)OCC(C)O", "note": "(stereo not given)", "outcome": "inactive"}
{"smiles": "O=C1O[C@H]([C@@H](O)CO)C(O)=C1O", "AC50": "10.5 µM (active)"}
{"smiles": "CC(O)CC(C)(C)O", "note": "(stereo not given)", "outcome": "inactive"}
{"smiles": "CCN(Cc1cccnc1)C(=O)c1cccc(Cl)c1[C@]1(C)C(=O)N(Cc2ccc(OC)cc2OC)c2ccc(Cl)cc21", "AC50": "29.4 µM (active)"}
{"smiles": "O=c1[nH]sc2ccccc12", "AC50": "48.5 µM (active)"}
{"smiles": "CCCCOC(=O)c1ccc(O)cc1", "outcome": "inactive"}
{"smiles": "CC1=CC(=O)/C(=C(/C)O)C(=O)O1", "outcome": "inactive"}
{"smiles": "CC(C)(O)c1ccc(CNC(=O)c2cccnc2Oc2ccc3nonc3c2)cc1", "outcome": "inactive"}
{"smiles": "CCO[Si](CCCNC(N)=O)(OCC)OCC", "outcome": "inactive"}
{"smiles": "CCCCCCCCCCCCO", "outcome": "inactive"}
{"smiles": "Clc1ccccc1C(c1ccccc1)(c1ccccc1)n1ccnc1", "AC50": "29.8 µM (active)"}
{"smiles": "CCCOC(=O)c1cc(O)c(O)c(O)c1", "AC50": "38.8 µM (active)"}
{"smiles": "O=C(O)c1ccccc1C(=O)OCc1ccccc1", "outcome": "inactive"}
{"smiles": "Cc1ccc2oc(CN(Cc3ccccc3)C(=O)Nc3c(F)cc(F)cc3F)c(-c3ccc(Cl)cc3)c2c1", "outcome": "inactive"}
{"smiles": "Cc1cn([C@H]2C[C@H](N=[N+]=[N-])[C@@H](CO)O2)c(=O)[nH]c1=O", "outcome": "inactive"}
{"smiles": "CCCCCCCCOc1ccc(C(=O)c2ccccc2)c(O)c1", "outcome": "inactive"}
{"smiles": "Cc1ccc(C(C)C)cc1", "outcome": "inactive"}
{"smiles": "CO[C@H]1/C=C/O[C@@]2(C)Oc3c(C)c(O)c4c(O)c(c(/C=N/N5CCN(C)CC5)c(O)c4c3C2=O)NC(=O)/C(C)=C\\C=C\\[C@H](C)[C@H](O)[C@@H](C)[C@@H](O)[C@@H](C)[C@H](OC(C)=O)[C@@H]1C", "outcome": "inactive"}
{"smiles": "CCCCOC(=O)CC(CC(=O)OCCCC)(OC(C)=O)C(=O)OCCCC", "AC50": "57.9 µM (active)"}
{"smiles": "O=C1c2ccccc2C(=O)N1CCc1noc(-c2ccc(CN3CCCCCC3)s2)n1", "outcome": "inactive"}
{"smiles": "CC(C)(c1cc(Br)c(O)c(Br)c1)c1cc(Br)c(O)c(Br)c1", "AC50": "47.8 µM (active)"}
{"smiles": "CC(C)(C)c1csc(-c2cc3cc(OCc4ccccc4CC(=O)O)ccc3o2)n1", "outcome": "inactive"}
{"smiles": "O=c1ccc2ccccc2o1", "outcome": "inactive"}
{"smiles": "CCCCCCCCCCCO", "outcome": "inactive"}
